# About 8,800 targets were measured; listed, in parts, are those with a hit and a random draw of the rest. About 0.5% of all pairs of compound and target were hits. A number with no mark means an inactive call.
# Compound: Cc1nc(Nc2ncc(C(=O)Nc3c(C)cccc3Cl)s2)cc(N2CCN(CCO)CC2)n1 [dasatinib]
# Experiment: log2 fold change, soluble protein after heating vs DMSO (PISA); higher = thermal stabilisation; K562 lysate, 10 uM; active = over 0.2 and 3.5 SD of the protein, either way, in both replicates (recomputed)
# Procedure, shortened: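 Dounce homogenisation of K562 pellets in PBS pH 7.4 with 1 mM MgCl2 produced a crude extract, used at 1 mg/mL protein. Exposure to 10 μM compound lasted 30 min, and aliquots were then heated for 3 min across 48°C-58°C, pooled and brought to 0.5% NP-40 at 4°C. The supernatant after 21,000xg for 90 min was quantified by TMTpro 16plex LC-MS/MS with channel sums equalised. Duplicate values are given as log-two fold change in thermal stability relative to solvent controls.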
# UniProt Q8WV92, sequence (Q8WV92 whole entry, looked up): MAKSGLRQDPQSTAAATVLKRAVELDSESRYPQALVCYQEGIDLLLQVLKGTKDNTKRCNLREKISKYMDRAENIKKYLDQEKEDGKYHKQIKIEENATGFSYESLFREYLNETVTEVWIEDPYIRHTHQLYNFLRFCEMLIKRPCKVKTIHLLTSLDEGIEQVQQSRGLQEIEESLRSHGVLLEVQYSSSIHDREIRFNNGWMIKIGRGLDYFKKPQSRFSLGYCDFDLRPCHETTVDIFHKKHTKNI
# UniProt P40692, sequence (P40692 whole entry, looked up): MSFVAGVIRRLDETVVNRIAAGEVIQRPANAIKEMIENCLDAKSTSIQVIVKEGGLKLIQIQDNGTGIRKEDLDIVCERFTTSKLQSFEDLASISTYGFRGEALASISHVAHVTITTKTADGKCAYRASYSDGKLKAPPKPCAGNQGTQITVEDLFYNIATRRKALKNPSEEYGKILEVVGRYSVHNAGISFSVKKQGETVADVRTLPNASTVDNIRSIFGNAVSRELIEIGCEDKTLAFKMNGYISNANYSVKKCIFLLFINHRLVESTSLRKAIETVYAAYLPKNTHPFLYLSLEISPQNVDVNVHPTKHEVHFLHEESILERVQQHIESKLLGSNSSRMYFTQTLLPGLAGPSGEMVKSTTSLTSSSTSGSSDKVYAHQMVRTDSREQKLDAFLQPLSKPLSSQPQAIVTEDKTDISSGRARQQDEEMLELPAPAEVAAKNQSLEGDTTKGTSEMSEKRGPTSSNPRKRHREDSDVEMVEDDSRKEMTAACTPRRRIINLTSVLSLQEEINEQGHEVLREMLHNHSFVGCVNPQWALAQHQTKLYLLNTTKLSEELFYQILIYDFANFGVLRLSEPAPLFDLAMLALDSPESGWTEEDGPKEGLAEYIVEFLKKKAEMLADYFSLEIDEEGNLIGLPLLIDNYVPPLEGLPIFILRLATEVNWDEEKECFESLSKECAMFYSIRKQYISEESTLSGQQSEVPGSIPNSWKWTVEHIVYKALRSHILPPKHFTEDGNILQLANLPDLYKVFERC
# UniProt Q9BV79, sequence (Q9BV79 whole entry, looked up): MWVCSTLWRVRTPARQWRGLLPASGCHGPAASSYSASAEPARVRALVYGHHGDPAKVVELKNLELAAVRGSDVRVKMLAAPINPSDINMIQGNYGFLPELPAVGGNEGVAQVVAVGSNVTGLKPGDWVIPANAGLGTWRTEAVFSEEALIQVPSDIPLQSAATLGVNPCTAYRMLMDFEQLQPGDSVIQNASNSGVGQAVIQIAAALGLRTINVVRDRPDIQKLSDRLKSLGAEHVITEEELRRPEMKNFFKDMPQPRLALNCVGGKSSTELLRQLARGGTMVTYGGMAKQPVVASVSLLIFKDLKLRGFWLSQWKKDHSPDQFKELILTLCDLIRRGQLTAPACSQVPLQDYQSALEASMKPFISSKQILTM
# UniProt P14174, sequence (P14174 whole entry, looked up): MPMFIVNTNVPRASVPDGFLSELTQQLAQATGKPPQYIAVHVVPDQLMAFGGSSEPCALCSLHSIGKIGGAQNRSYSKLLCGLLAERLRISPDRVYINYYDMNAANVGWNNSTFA
# UniProt Q9UBB5, sequence (Q9UBB5 whole entry, looked up): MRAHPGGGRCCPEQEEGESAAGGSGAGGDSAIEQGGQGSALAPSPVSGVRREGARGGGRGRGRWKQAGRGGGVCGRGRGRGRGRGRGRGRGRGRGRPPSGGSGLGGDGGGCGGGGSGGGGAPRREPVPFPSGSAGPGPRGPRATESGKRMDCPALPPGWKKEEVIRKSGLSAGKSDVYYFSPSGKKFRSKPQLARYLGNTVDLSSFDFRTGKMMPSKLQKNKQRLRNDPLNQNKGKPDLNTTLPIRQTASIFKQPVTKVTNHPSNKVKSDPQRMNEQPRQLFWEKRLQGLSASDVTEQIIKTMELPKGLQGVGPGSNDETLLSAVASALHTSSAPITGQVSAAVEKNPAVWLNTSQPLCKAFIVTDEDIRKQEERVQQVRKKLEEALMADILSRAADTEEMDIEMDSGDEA
# UniProt Q7Z3D4, sequence (Q7Z3D4 whole entry, looked up): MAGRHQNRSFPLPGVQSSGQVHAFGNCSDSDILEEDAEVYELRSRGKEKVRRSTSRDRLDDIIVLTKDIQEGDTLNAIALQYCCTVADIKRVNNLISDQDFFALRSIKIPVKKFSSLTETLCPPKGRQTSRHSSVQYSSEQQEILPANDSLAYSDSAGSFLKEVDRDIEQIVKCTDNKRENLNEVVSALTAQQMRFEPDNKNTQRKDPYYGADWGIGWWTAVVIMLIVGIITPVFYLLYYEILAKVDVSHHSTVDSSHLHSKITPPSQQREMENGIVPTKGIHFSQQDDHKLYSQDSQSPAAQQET
# UniProt Q9HD34, sequence (Q9HD34 whole entry, looked up): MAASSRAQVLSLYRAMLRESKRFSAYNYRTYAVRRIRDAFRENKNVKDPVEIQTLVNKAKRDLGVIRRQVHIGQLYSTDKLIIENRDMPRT
# UniProt Q9Y6R4, sequence (Q9Y6R4 whole entry, looked up): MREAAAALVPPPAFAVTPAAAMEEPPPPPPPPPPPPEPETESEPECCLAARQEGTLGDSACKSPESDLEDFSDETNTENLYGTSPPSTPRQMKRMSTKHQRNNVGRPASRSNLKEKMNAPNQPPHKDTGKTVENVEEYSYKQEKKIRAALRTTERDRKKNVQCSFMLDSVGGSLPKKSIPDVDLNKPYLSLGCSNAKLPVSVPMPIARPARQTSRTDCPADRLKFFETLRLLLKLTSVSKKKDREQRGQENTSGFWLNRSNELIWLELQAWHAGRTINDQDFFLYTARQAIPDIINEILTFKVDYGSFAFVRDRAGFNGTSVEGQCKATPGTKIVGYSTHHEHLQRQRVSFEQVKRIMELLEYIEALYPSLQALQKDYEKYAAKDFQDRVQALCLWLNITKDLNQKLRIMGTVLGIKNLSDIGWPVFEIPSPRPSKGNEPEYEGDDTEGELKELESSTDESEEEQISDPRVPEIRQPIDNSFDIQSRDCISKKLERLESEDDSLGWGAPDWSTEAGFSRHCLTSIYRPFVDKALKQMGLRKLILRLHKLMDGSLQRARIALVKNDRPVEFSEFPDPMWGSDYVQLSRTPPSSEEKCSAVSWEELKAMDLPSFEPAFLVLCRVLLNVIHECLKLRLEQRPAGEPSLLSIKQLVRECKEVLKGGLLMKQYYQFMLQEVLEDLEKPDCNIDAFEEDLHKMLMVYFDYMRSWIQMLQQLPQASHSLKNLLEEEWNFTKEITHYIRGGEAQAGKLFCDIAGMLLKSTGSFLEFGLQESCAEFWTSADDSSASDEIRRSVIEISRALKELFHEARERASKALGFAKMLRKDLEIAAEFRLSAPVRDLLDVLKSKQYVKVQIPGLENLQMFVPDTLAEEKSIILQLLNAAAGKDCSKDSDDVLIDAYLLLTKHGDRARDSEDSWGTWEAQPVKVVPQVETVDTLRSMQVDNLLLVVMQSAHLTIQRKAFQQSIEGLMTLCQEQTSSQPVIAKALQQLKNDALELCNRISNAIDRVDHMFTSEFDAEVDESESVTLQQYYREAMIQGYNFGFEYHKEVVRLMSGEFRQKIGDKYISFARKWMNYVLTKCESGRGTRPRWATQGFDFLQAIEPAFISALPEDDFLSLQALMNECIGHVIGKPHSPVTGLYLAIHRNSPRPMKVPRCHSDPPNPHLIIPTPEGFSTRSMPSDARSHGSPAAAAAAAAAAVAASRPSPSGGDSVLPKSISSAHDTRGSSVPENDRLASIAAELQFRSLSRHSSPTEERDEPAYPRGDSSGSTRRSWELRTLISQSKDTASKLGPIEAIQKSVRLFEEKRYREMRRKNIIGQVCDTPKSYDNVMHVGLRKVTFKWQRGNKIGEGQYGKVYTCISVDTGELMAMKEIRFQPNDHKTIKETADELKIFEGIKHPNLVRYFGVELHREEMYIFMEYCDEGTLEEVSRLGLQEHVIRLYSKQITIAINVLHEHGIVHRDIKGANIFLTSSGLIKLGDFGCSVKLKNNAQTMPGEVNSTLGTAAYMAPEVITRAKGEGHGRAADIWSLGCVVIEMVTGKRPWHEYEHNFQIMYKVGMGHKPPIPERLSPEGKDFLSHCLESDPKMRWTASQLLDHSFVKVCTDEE
# UniProt Q9NVC6, sequence (Q9NVC6 whole entry, looked up): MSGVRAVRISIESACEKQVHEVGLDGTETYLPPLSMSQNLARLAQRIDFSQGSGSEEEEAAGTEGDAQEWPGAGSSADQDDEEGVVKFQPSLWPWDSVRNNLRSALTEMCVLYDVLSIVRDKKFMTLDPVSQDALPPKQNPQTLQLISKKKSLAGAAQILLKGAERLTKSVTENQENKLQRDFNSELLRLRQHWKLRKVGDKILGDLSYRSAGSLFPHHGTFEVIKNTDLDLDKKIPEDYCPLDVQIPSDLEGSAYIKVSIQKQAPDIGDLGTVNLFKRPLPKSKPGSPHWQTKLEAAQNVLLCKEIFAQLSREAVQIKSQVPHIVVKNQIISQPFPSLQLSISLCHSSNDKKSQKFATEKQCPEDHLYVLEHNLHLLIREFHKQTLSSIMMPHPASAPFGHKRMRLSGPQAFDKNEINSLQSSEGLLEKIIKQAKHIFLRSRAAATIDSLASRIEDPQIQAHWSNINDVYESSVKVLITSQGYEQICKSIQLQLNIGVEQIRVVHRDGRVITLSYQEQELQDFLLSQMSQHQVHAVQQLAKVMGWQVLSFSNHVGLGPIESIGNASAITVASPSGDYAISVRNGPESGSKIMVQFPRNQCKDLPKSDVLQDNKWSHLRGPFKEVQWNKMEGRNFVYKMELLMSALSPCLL
# UniProt P48059, sequence (P48059 whole entry, looked up): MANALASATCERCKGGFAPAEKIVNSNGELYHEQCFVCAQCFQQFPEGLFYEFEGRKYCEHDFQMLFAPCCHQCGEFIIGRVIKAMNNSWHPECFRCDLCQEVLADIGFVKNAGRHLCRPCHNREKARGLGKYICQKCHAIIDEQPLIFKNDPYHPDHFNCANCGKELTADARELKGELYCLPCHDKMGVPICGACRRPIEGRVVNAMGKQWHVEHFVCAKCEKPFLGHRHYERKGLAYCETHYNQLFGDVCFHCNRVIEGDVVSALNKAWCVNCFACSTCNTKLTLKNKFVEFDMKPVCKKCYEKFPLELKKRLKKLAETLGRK
row,Target,log2 fold change
1,MITD1 (UniProt Q8WV92),0.011
2,LYRM4 (UniProt Q9HD34),-0.061
3,LSG1 (UniProt Q9H089),0.102
4,MED8 isoform 2 (UniProt Q96G25),-0.017
5,LARP4B (UniProt Q92615),-0.053
6,MPDZ (UniProt O75970),-0.082
7,LGALS3BP (UniProt Q08380),0.339
8,MCMBP (UniProt Q9BTE3),-0.031
9,MIPEP (UniProt Q99797),0.005
10,MED17 (UniProt Q9NVC6),-0.033
11,MLH1 (UniProt P40692),-0.007
12,LIG4 (UniProt P49917),0.018
13,MPZL1 (UniProt O95297),0.033
14,MAPK9 (UniProt P45984),-0.005
15,MAP2K7 isoform 4 (UniProt O14733),-0.093
16,MFF isoform 2 (UniProt Q9GZY8),-0.005
17,LYAR (UniProt Q9NX58),0.002
18,MECR (UniProt Q9BV79),-0.03
19,MAPKAPK3 (UniProt Q16644),0.023
20,MAP3K4 (UniProt Q9Y6R4),0.485 (active)

row,Target,log2 fold change
1,MAST4 (UniProt O15021),0.001
2,MINDY1 isoform 3 (UniProt Q8N5J2),-0.086
3,LYSMD3 (UniProt Q7Z3D4),-0.083
4,LARS2 (UniProt Q15031),-0.075
5,MCCC1 (UniProt Q96RQ3),-0.103
6,MIF (UniProt P14174),0.001
7,LAMP1 (UniProt P11279),-0.058
8,MED12 isoform 2 (UniProt Q93074),-0.024
9,MAP4 (UniProt E7EVA0),-0.009
10,MED10 (UniProt Q9BTT4),0.031
11,KLC2 (UniProt Q9H0B6),-0.062
12,LRWD1 (UniProt Q9UFC0),-0.055
13,MBD2 (UniProt Q9UBB5),-0.039
14,LARS (UniProt Q9P2J5),-0.065
15,MON2 isoform 5 (UniProt Q7Z3U7),-0.072
16,MAD2L1BP isoform 3 (UniProt Q15013),0.016
17,MLLT11 (UniProt Q13015),-0.015
18,LIG3 (UniProt P49916),-0.011
19,LIMS1 isoform 3 (UniProt P48059),0.017
